Shown are actives, neighbours in structure and some others; about 2.3% of the full set was active somewhere.
FBPA coupling cs = qHTS Assay for Inhibitors of Fructose-1,6-bisphosphate Aldolase from Giardia Lamblia: Coupling assay counterscreen. coupling enzyme system counterscreen, AmpLite Red fluorescence. activity change, negative = inhibition, % at 58.2 µM, hits read low. AID 2472, 2010. actives 0.67% (n = 290,000); in the data active = activity change below about -30%
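Final compound at 57.5 uM, incubated 10 min at RT with coupling enzyme reagent (glyceraldehyde-3-phosphate), then 20 min with substrate and AmpLite Red detection. Fluorescence read at 525/598 nm; tests interference with the coupling assay, not aldolase inhibition.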
Tau fluor counter = Counterscreen qHTS for Inhibitors of Tau Fibril Formation, Fluorescence Polarization | tau K18 P301L Alexa594 fluorescence, heparin fibrillization | Potency, µM (titrated, usually from 57.7 µM), inactives show at the highest dose activity change, negative = decrease | actives 0.93% (n = 280,000) | AID 1463, 2008; note: potency is the fitted concentration of half-maximal effect; nearly all actives have a fitted effect of over 55% in size
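Human K18 P301L tau (15 uM unlabeled plus 0.24 uM Alexa 594-labeled, final) in 100 mM sodium acetate pH 7 was mixed with compound and 20 uM heparin and incubated 6 hr at 37 C.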
Tau fibril FP = qHTS for Inhibitors of Tau Fibril Formation, Fluorescence Polarization; K18 P301L tau heparin fibrillization, Alexa594 FP, 6 h; Potency, µM (titrated, usually from 57.7 µM), for inactives: top-dose activity, negative = inhibition, actives largely listed as inhibitors; actives 0.39% (n = 280,000); Microtubule-associated protein tau (Homo sapiens), P10636; note: potency is the fitted concentration of half-maximal effect; nearly all actives have a fitted effect of over 55% in size
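Recombinant K18 P301L […], labeled with Alexa 594 at 0.24 uM over 15 uM unlabeled; heparin inducer 20 uM final; 37 C, 6 hr; FP endpoint.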
Tau fibril ThT = qHTS for Inhibitors of Tau Fibril Formation, Thioflavin T Binding | recombinant tau K18 P301L (four-repeat tau fragment), heparin-induced fibrillization, ThT fluorescence | Microtubule-associated protein tau (Homo sapiens), P10636 | actives 2.1% (n = 270,000) | Potency, µM (doses to about 57.4 µM), inactives show at the top dose activity, negative = inhibition, hits mostly inhibitors | AID 1460, 2008; note: potency is the fitted concentration of half-maximal effect; nearly all actives have a fitted effect of over 55% in size
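Heparin-induced (20 uM) aggregation of recombinant human K18 P301L tau, 15 uM unlabeled with 0.24 uM labeled, pH 7 acetate buffer, 6 hr at 37 C with compound. Fibrils quantified by 30 uM ThT fluorescence after 1 hr ambient incubation.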
USP1 inh = Inhibitors of USP1/UAF1: Primary Screen. Potency, µM (titrated, usually from 57.1 µM), for the others: top-dose activity change, negative = inhibition, hits mostly inhibitors. AID 743255, 2014. Ubiquitin carboxyl-terminal hydrolase 1 (Homo sapiens), O94782. actives 0.23% (n = 390,000). recombinant USP1/UAF1, Ub-Rhodamine cleavage fluorescence; note: potency is the fitted concentration of half-maximal effect; nearly all actives have a fitted effect of over 60% in size
Target sequence (O94782 whole entry, looked up): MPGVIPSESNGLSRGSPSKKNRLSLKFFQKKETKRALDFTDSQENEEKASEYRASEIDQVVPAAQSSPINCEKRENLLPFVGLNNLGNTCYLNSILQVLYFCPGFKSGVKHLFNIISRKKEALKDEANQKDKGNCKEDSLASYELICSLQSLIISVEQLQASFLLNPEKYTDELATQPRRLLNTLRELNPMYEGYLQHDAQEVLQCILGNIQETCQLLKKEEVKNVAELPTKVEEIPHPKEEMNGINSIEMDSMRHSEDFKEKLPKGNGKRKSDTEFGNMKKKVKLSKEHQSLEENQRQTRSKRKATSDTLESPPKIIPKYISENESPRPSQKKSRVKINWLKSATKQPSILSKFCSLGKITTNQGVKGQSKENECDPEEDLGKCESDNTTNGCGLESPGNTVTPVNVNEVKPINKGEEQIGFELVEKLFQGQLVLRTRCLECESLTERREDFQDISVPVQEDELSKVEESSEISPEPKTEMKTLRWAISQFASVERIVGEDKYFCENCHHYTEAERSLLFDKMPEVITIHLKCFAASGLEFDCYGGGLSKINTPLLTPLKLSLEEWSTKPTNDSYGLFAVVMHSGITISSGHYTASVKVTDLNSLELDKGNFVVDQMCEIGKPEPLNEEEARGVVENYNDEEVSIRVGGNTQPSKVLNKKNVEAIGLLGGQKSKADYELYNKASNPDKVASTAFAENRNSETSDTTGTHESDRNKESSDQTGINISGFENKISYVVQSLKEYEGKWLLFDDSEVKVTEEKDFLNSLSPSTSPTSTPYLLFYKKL
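1 nM enzyme complex + cpd, 15 min RT; start with Ub-Rho 150nM final; kinetic fluorescence ex 480/em 540, 6 reads q60 s. Buffer 50mM HEPES pH 7.8, 0.5mM EDTA, 0.1 mg/ml BSA, 1mM TCEP, 0.01% Tween-20.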
Starred values were filed as active, the others as inactive; ? = inconclusive; · = not tested or not shown; ! = not confirmed by another sample; [ ] = remark or other dose. Unless noted, calls come from the whole dose curve; as a rule, active = well fitted curve in the direction sought with a large enough effect; inconclusive = small, poorly fitted or top-dose-only effect, or another doubt; inactive = no such curve, though single readings can be large; an effect the other way counts as inactive or inconclusive. % is set by controls: 0 for no effect and ±100 for the full control effect.

SMILES	FBPA coupling cs	Tau fluor counter	Tau fibril FP	Tau fibril ThT	USP1 inh
CCCCCC(=O)N1C[C@@H](O)[C@H](n2cc(COC(=O)c3ccccc3)nn2)C[C@@H]1c1ccc(Cl)cc1	·	·	·	·	-2.3%
Clc1ccc(Sc2oc(/C=N/n3cnnc3)cc2Br)cc1	0.0	-12.7%	9.0%	-15.9%	2.9%
C/C(=N\NC(=O)c1ccc(C)cc1C)c1ccc2c(c1)Nc1ccccc1S2	-0.1	17.8µM*[quencher]	?	14.1µM*	-8.3%
Cc1ccc(-n2ncc3c(N4CCN(C)CC4)ncnc32)cc1C	·	-0.8%	-4.8%	-4.7%	-29.1%
Cn1cc(/C=C2\SC(=O)NC2=S)c2ccccc21	-2.7	?	?	2µM*	-17.5%
C/C(=C\C=C(C#N)C#N)c1cc(C#N)c(N)o1	-7.5	-15.4%	-10.0%	12.6µM*	?
CNc1ccc(Br)cc(C(=O)/C=C/c2ccc(Cl)cc2Cl)c1=O	-15.5	?	?	10µM*	?
Cc1cc(C)c(NC(=S)NCC2CCN(C(C)c3ccccc3)C2)c(C)c1 (centres undefined)	-48.9*	-15.6%	?	?	-19.2%
O=C(Nc1cc(C(=O)Nc2ccc(S(=O)(=O)O)cc2S(=O)(=O)O)cc(C(=O)Nc2ccc(S(=O)(=O)O)cc2S(=O)(=O)O)c1)Nc1cc(C(=O)Nc2ccc(S(=O)(=O)O)cc2S(=O)(=O)O)cc(C(=O)Nc2ccc(S(=O)(=O)O)cc2S(=O)(=O)O)c1	12.9	-6.2%	14.1µM*	?	·
O=C(O)CN1C(=O)/C(=C/C=C/c2ccccc2)SC1=S	9.7	-7.5%	-6.3%	11.2µM*	-22.6%
Brc1ccc(/C=N/Nc2ccccc2)cc1	-1.1	20µM*[quencher]	10.6%	?	-5.3%
Cc1ccc(OCCn2c(Br)nc3c2c(=O)n(C)c(=O)n3C)cc1	-49.9*	1.3%	5.8%	-4.4%	-13.5%
Oc1ccc(/C=C/c2cc(O)cc(O)c2)cc1	2.9	?	?	10µM*	2.5%
COc1cc(OC)c(NC(=O)N2CCCn3nc(C)cc32)cc1Cl	·	-1.7%	-3.2%	0.1%	-13.1%
COc1ccccc1NC(=O)c1sc2nc(C)c(C(=O)Nc3ccc(C)cc3C)c(-c3ccc(C)o3)c2c1N	·	?	-9.0%	?	31.6µM*
Cc1cc(O)c(C(C)C)cc1N=Cc1cc([N+](=O)[O-])ccc1O	-28.0	?	7.08µM*	3.55µM*	-6.6%
Cc1ccc2nc(-c3ccccc3F)c(Nc3ccc(Cl)cc3)n2c1	·	?	6.5%	-15.9%	-7.2%
CN1/C(=N\O)c2cccc3cccc1c23	-47.1*	-26.9%	-12.7%	?	-4.9%
COCCNC(=O)CSc1nc(-c2ccc(F)cc2)[nH]c1-c1ccc(Cl)cc1	·	?	?	-12.8%	-11.9%
COc1ccc(OC)c(Nc2nc(-c3sc(NC(=O)CC(C)C)nc3C)cs2)c1	-2.5	12.6µM*[quencher]	-5.1%	?	-28.6%
c1ccc(CCNc2ccnc3cc4ccccc4cc23)cc1	-43.5*	-19.4%	?	?	?
Cc1nc(NC(=O)COC(=O)CNC(=O)c2ccco2)c(Cl)cc1Cl	·	·	·	·	-7.8%
COc1ccc(C2C=C(c3ccccc3)Nc3nc(NS(=O)(=O)c4ccccc4)nn32)cc1 (centres undefined)	·	-3.8%	-2.4%	0.7%	?
COc1ccc(NC(=O)NNC(=O)c2ccc(-c3ccccc3)cc2)cc1	-1.0	·	·	·	-17.2%
CC(=O)c1cccc(S(=O)(=O)N2CCC(C(=O)NC3CCCC3)CC2)c1	·	·	·	·	-20.1%
SMILES	FBPA coupling cs	Tau fluor counter	Tau fibril FP	Tau fibril ThT	USP1 inh
CC1=NN(c2ccccc2)C(=O)C1N=Nc1ccc(S(N)(=O)=O)cc1 (centres undefined)	4.2	-21.9%	-8.2%	?	-7.2%
O=C(O)/C=C/c1ccc(O)c(O)c1	-30.4*!	-20.8%	-10.1%	?	-23.8%
CCOC(=O)CN1C(=O)Nc2ccc(Br)cc2C1c1ccccc1 (centres undefined)	·	-13.8%	0.1%	-13.8%	-6.7%
CC(CNc1ccccc1O)C(=O)O (centres undefined)	-10.9	?	?	28.2µM*	-13.3%
COc1ccc2[nH]c(C)c(CCN(Cc3cccs3)C(=S)Nc3cccc(F)c3)c2c1	-43.1*	10µM*[quencher]	2.1%	?	-24.6%
CC1=C([N+](=O)[O-])C(c2ccc3c(c2)OCO3)N(C)C(=O)N1C (centres undefined)	1.9	·	·	·	-21.0%
COc1ccc(/C=C2\SC(=S)N(C(C(=O)O)c3ccccc3)C2=O)c(OC)c1 (centres undefined)	9.2	-10.7%	-10.7%	12.6µM*	-30.3%
O=c1cc(-c2ccc(O)cc2)oc2cc(O)cc(O)c12	6.8	?	?	15.8µM*	6.7%
O=C(N=Nc1c(O)[nH]c2ccc([N+](=O)[O-])cc12)c1ccccc1Cl	-0.3	-24.9%	11.9%	?	-17.7%
COc1ccc(NC(=S)NC(NC(=O)c2ccccc2Cl)C(Cl)(Cl)Cl)c([N+](=O)[O-])c1 (centres undefined)	1.6	?	5.9%	?	-26.4%
O=C(Nc1ccc(Cl)c([N+](=O)[O-])c1)c1ccc(NCCCN2CCOCC2)c([N+](=O)[O-])c1	4.5	-27.7%	-15.8%	2.51µM*	-4.9%
CN(c1cccc(NC(=O)Nc2cccc(Cl)c2)c1)S(C)(=O)=O	-0.3	?	?	-6.0%	-11.6%
CCCCN(C)CC(O)Cn1cc(/C=C/C(=O)c2ccc(OCC)cc2)c2ccccc21 (centres undefined)	0.7	?	-11.9%	11.2µM*	?
O=C1C(=O)c2ccccc2C(O)=C1CCCCl	-50.4*	-14.5%	-9.5%	?	20µM*
CNC[C@H](O)c1ccc(O)c(O)c1	-33.9*	?	12.6µM*!	14.1µM*!	-25.6%
O=C(COC(=O)c1cc(-c2cccs2)nc2ccccc12)NCc1ccco1	-0.9	-25.8%	20µM*	15.8µM*	-9.1%
CCN(c1ccccc1)S(=O)(=O)c1ccc2[nH]cc(C(=O)NCc3ccc(C)cc3)c(=O)c2c1	·	?	3.55µM*	11.4%	-22.1%
Cc1ccc(C)c(N(C)S(=O)(=O)c2ccc3[nH]cc(C(=O)NC4CCCC4)c(=O)c3c2)c1	·	?	15.8µM*	4.8%	-26.7%
CCN(CC)c1ccc(/C=c2\sc3nnc(-c4ccccc4Cl)n3c2=O)cc1	-0.1	-14.2%	-4.3%	7.08µM*	54.5%
